IL-1B inflam inh – qHTS for Inhibitors of Inflammasome Signaling: IL-1-beta AlphaLISA Primary Screen. THP-1 LPS/ATP IL-1B secretion, AlphaLISA, 16 h; active compounds read low. activity change, % at 57.5 µM. hit rate 4.7% among 360,000; in the data active = activity change below about -50%; inconclusive = mostly about -30% to -49%
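Secreted IL-1B measured by AlphaLISA bead assay after 16 h compound exposure of THP-1 cells; compounds (final up to 57.5 uM) added 1 h before LPS (250 ng/mL) and ATP (1.25 mM) stimulation; lower signal means less secretion.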
VP16 counter – VP16 counterscreen qHTS for inhibitors of ROR gamma transcriptional activity; hit rate 3.5% among 310,000; Drosophila S2 Gal4-VP16 UAS-luciferase, luminescence, 20 h; AID 2546, 2010; Potency, µM (top dose mostly 53.6 µM), actives largely listed as inhibitors;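 also: Gal4-VP16 expression switched on by copper sulfate through the metallothionein promoter; nearly all actives have a fitted effect of over 50% in size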
TDP1 cell CPT – qHTS for Inhibitors of human tyrosyl-DNA phosphodiesterase 1 (TDP1): qHTS in cells in presence of CPT; chicken DT40 Tdp1-/-;hTDP1 cells + 20 nM CPT, ATP luminescence, 48 h; Potency, µM (doses to about 46.2 µM), most hits filed as inhibitors; hit rate 12% among 420,000; also: nearly all actives have a fitted effect of over 55% in size
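Chicken DT40 Tdp1-/- cells complemented with human TDP1, 400 cells/well, exposed to compounds plus 20 nM camptothecin for at least 48 h at 37 C; viability read as ATP content by CellTiter-Glo luminescence.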
LDHA block – qHTS assay for inhibitors of human lactate dehydrogenase; L-lactate dehydrogenase A chain (Homo sapiens), P00338; purified LDHA, NADH/diaphorase-resazurin fluorescence; active compounds read low; activity change, % (values are at about 110 or 230 µM); hit rate 0.15% among 480,000; in the data active = activity change below about -30%; inconclusive = mostly about -25% to -30%
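Enzyme activity of human lactate dehydrogenase 5 (2 nM; 0.06 mM NADH, 0.2 mM pyruvate, 5 min, RT) is measured via a resazurin/diaphorase fluorescence readout of residual NADH.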
DT40 TDP1 no CPT – qHTS for Inhibitors of human tyrosyl-DNA phosphodiesterase 1 (TDP1): qHTS in cells in absence of CPT; hit rate 15% among 420,000; AID 686978, 2013; DT40 Tdp1-/- hTDP1 cells, no CPT, ATP luminescence, 48 h; Potency, µM (highest dose often 46.2 µM), most hits filed as inhibitors; also: nearly all actives have a fitted effect of over 55% in size
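DT40 Tdp1-/-;hTDP1 cells, no CPT (DMSO vehicle only), 400 cells/well; compounds pin-transferred; ≥48 hr, 37 °C; CellTiter-Glo 30 min RT dark, luminescence read.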
RORgamma inh – qHTS for inhibitors of ROR gamma transcriptional activity; Drosophila S2 Gal4-RORgamma UAS-luciferase reporter, 20 h; Nuclear receptor ROR-gamma (Mus musculus), P51450; Potency, µM (doses to about 53.6 µM), hits mostly inhibitors; hit rate 5.4% among 310,000; also: nearly all actives have a fitted effect of over 60% in size
Target sequence (P51450 whole entry, looked up, the tested form may be a part): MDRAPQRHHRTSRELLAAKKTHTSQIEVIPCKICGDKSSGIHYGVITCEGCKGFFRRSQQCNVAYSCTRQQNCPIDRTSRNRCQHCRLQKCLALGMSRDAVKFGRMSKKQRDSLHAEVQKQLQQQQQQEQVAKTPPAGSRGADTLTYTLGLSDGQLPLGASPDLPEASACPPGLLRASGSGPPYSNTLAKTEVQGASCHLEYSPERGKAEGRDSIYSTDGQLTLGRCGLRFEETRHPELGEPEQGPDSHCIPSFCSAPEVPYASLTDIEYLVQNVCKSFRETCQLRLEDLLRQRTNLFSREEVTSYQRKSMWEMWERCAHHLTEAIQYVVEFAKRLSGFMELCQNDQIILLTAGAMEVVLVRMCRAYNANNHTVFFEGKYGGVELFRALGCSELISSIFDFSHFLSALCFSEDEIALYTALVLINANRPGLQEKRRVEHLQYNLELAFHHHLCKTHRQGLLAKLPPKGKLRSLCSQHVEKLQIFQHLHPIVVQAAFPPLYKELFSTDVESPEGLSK
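Stably transfected Drosophila Schneider cells are the test system, with ROR gamma fused to Gal4 and luciferase under UAS control; luminescence is read after 20 hr of 700 uM copper sulfate induction at ambient temperature.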
Of the large screens only hits and unclear results are named; the others gave an inactive call. Rows were chosen to be rich in hits. Some 18% of all compounds tested hit in one or more screens of this group. Unless noted, calls follow the shape of the dose curve; as a rule, active = well fitted curve in the direction sought with a large enough effect; inconclusive = small, poorly fitted or top-dose-only effect, or another doubt; inactive = no such curve, though single readings can be large; an effect the other way counts as inactive or inconclusive.

O=C(Nc1ccc(-c2cnco2)cc1)c1ccccc1	IL-1B inflam inh -71
CC(C)(C)c1nnc(N/N=C/c2cc(Br)ccc2O)n(N)c1=O	VP16 counter 10µM, TDP1 cell CPT 2.59µM, DT40 TDP1 no CPT 2.31µM, RORgamma inh 12.6µM
Cc1ccc(OCC(=O)Nc2ccc3c(c2)nc(CCN2CCN(c4ccccn4)CC2)n3C)cc1	TDP1 cell CPT 23µM, DT40 TDP1 no CPT 21µM (no result: VP16 counter, RORgamma inh)
O=C(NCc1ccccc1)c1cc(C2CCCN(C(=O)CCc3ccccc3)C2)on1 (stereo not given)	DT40 TDP1 no CPT inconclusive (no result: VP16 counter, RORgamma inh)
COc1cc(C(C#N)N2N=C(c3ccccc3)CC2c2ccccc2)ccc1O (stereo not given)	TDP1 cell CPT inconclusive, RORgamma inh 7.9µM
O=C(Nc1ccc(Cl)cc1)c1csc([C@@H]2C[C@H](O)[C@@H](CO)O2)n1	TDP1 cell CPT inconclusive (no result: VP16 counter, RORgamma inh)
COc1ccc(C(C)(O)c2nc(-c3ccc(Cl)cc3)cs2)cc1 (stereo not given)	TDP1 cell CPT inconclusive, DT40 TDP1 no CPT inconclusive (no result: VP16 counter, RORgamma inh)
Cn1c2ccccc2c(=O)c2cc(C#CC3(O)CCCCC3)ccc21	IL-1B inflam inh -53, VP16 counter 16µM, TDP1 cell CPT 16µM, DT40 TDP1 no CPT inconclusive, RORgamma inh 11µM
c1ccc(CN2CCC(=NNc3nc4ccccc4[nH]3)CC2)cc1	RORgamma inh 22µM
CC(=O)Nc1ccc2nc(SCC(=O)N3CCOCC3)sc2c1	none
O=C(CSc1nc2ccc(Nc3nc(N4CCOCC4)nc(N4CCOCC4)n3)cc2s1)Nc1ccccc1F	TDP1 cell CPT 6.51µM, DT40 TDP1 no CPT 5.8µM
S=C(Nc1ccccc1)c1nc2ccccc2s1	VP16 counter 0.71µM, TDP1 cell CPT inconclusive, DT40 TDP1 no CPT inconclusive, RORgamma inh 1.1µM
Cc1ccc(N(C)S(=O)(=O)c2nnc(NC(=O)c3ccco3)s2)cc1	none
O=C(Oc1ccc(F)cc1)c1ccc(-c2nc3ccccc3s2)s1	none (no result: IL-1B inflam inh, VP16 counter, TDP1 cell CPT, DT40 TDP1 no CPT, RORgamma inh)
COc1ccc(C2=NN(C(=O)CSc3nccn3C)C(c3ccco3)C2)cc1 (stereo not given)	TDP1 cell CPT 18.4µM, DT40 TDP1 no CPT inconclusive (no result: VP16 counter, RORgamma inh)
O=[N+]([O-])c1c(NCCCO)cc(N2CCN(Cc3ccc4c(c3)OCO4)CC2)c2nonc12	VP16 counter 3.5µM, TDP1 cell CPT 6.5µM, DT40 TDP1 no CPT 5.8µM, RORgamma inh 5µM
CCOc1ccc(NC(=O)Cc2coc3cc(C)c(C(C)C)cc23)cc1S(=O)(=O)N(C)C	none (no result: IL-1B inflam inh, VP16 counter, TDP1 cell CPT, DT40 TDP1 no CPT, RORgamma inh)
CC(O)(c1cccc(F)c1)c1nc(-c2cncnc2)cs1 (stereo not given)	TDP1 cell CPT inconclusive (no result: VP16 counter, RORgamma inh)
Fc1ccc(-c2csc(SCc3ccccc3F)n2)cc1	none (no result: IL-1B inflam inh, VP16 counter, TDP1 cell CPT, DT40 TDP1 no CPT, RORgamma inh)
N#Cc1c(NC(=O)CSc2nc(N)cc(=O)[nH]2)sc2c1CCCCCC2	VP16 counter inconclusive, TDP1 cell CPT inconclusive, DT40 TDP1 no CPT inconclusive
COC(=O)C1=NN(C(=O)c2ccccc2)C(C)(O)C1 (stereo not given)	TDP1 cell CPT inconclusive, DT40 TDP1 no CPT 23.1µM
CN(C)C(=O)c1cccc(-c2cnc3c(NC=O)cc(-c4cccc(F)c4)cn23)c1	TDP1 cell CPT 20.6µM, DT40 TDP1 no CPT 14.6µM (no result: VP16 counter, RORgamma inh)
CN(C)c1ccc(NC(=O)C2CCCN(S(=O)(=O)c3ccccc3)C2)cc1 (stereo not given)	TDP1 cell CPT 15µM, DT40 TDP1 no CPT 23µM, RORgamma inh inconclusive
CC(C)(C)Nc1nc(SCC(=O)Nc2ccccc2Cl)nc(N2CCOCC2)n1	TDP1 cell CPT inconclusive
CC(C)(C)OC(=O)N(Cc1ccccc1)Cc1ccc(OCc2cccc(NC(=O)C3CC3)c2)cc1	TDP1 cell CPT inconclusive, DT40 TDP1 no CPT inconclusive (no result: VP16 counter, RORgamma inh)
Cc1ccc(-n2nc3c(N4CCC(C(=O)NC5CCC(C)CC5)CC4)nnc(C)c3c2C)cc1 (stereo not given)	TDP1 cell CPT 15µM, DT40 TDP1 no CPT 21µM (no result: IL-1B inflam inh, VP16 counter, RORgamma inh)
CN(Cc1nc2ccccc2c(=O)[nH]1)C(=O)c1cccc(NC(=O)c2cccs2)c1	TDP1 cell CPT inconclusive, DT40 TDP1 no CPT inconclusive (no result: VP16 counter, RORgamma inh)
